Many of the other results were omitted from the sample, so hits are more common in it than they were.
U2OS ROS induce: cancer cell ROS induction. U2OS ROS induction, H2DCF-DA fluorescence. ROS induction (% of piperlongumine), % at 10 µM. actives 2% (n = 46,000); in the data active means ROS induction above about 79%, passing the limit was not always enough; inconclusive means no clear call, values can overlap the other calls;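 further: 0% = DMSO vehicle median and 100% = reference compound median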
PD-1 reversal: activators reversing PD-1 mediated T-cell inhibition; AID 2316; primary human CD4 T cells, PD-L1 beads, CellTiter-Glo 96 h; 29,000 tested, under 10 active; activation, % (concentration not given with the values); call rule not given here;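 further: 0% = median vehicle wells and 100% = positive control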
YB-1 expr inh: YB-1 expression inhibition; U2OS, qRT-PCR YB-1 vs CDIP delta delta Cp, 16 h; active compounds read high; zero = DMSO, each unit about twofold; delta delta Cp (YB-1 minus CDIP) (no concentration beside the values); actives 0.37% (n = 30,000); AID 434959;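 active means delta delta Cp rounded down to an integer at or above 3, about 3 SD of DMSO wells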;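 further: higher means less YB-1 transcript or more CDIP transcript relative to DMSO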
NOMO-1 viab: STK33 inhibitor candidate reducing NOMO-1 cell viability | AID 2330 | actives 7.5% (n = 37,000) | NOMO-1 AML viability, CellTiter-Glo luminescence, 72 h | inhibition, % (no concentration beside the values); in the data active means inhibition above about 80%; inconclusive means no clear call, values can overlap the other calls
The depositor's hits bear a star.

Results for CCOC(=O)C(C)Sc1nnc(Cn2c(=O)sc3ccccc32)n1-c1cccc(Cl)c1 (configuration not stated) ?
U2OS ROS induce: -3.0

What do the screens show for `C[C@@H]1CN([C@H](C)CO)C(=O)c2cccc(NC(=O)c3ccc(-c4nccs4)cc3)c2O[C@H]1CN(C)Cc1ccc(Cl)c(Cl)c1`?
U2OS ROS induce: inconclusive; PD-1 reversal: -4.1; YB-1 expr inh: -0.342; NOMO-1 viab: 105.9*

Results for C[C@H]1CN([C@@H](C)CO)C(=O)c2cc(NC(=O)Nc3ccc(C(F)(F)F)cc3)ccc2O[C@@H]1CN(C)Cc1ccc(C(F)(F)F)cc1 ?
U2OS ROS induce: -7.2; PD-1 reversal: -13.5; YB-1 expr inh: 0.166; NOMO-1 viab: 114.2*

Results for C[C@@H]1CN([C@@H](C)CO)C(=O)c2cc(NS(=O)(=O)c3ccc(F)cc3)ccc2O[C@@H]1CN(C)Cc1ccc(Oc2ccccc2)cc1 ?
U2OS ROS induce: 22.3; YB-1 expr inh: -0.369; NOMO-1 viab: 111.5*

How did C[C@@H]1CN([C@H](C)CO)C(=O)c2cc(NS(=O)(=O)c3ccc(Cl)cc3)ccc2O[C@H]1CN(C)Cc1ccc(C(F)(F)F)cc1 do in these assays?
U2OS ROS induce: 0.7; PD-1 reversal: -1.0; YB-1 expr inh: 0.248; NOMO-1 viab: 123.3*

Results for COc1ccc(S(=O)(=O)Nc2ccc3c(c2)CC(=O)N([C@@H](C)CO)C[C@@H](C)[C@@H](CN(C)Cc2ccc(-c4ccccc4)cc2)O3)cc1 ?
U2OS ROS induce: -0.4; PD-1 reversal: 0.6; YB-1 expr inh: -0.0568; NOMO-1 viab: 62.3

How did O=C(O)CCC(=O)Nc1ccc(NC(=O)c2ccccc2)c(Cl)c1 do in these assays?
U2OS ROS induce: -5.6; PD-1 reversal: 1.8; NOMO-1 viab: 25.6

How did C[C@@H]1CN([C@@H](C)CO)C(=O)c2cc(NS(=O)(=O)c3ccccc3)ccc2O[C@@H]1CN(C)Cc1ccc(Oc2ccccc2)cc1 do in these assays?
U2OS ROS induce: 27.3; PD-1 reversal: -2.9; YB-1 expr inh: 0.00522; NOMO-1 viab: 117.7*

What do the screens show for `CCC(C)NC(=O)c1cc(-c2cccc(OC)c2)no1` (configuration not stated)?
U2OS ROS induce: 2.7

Results for O=C(Cn1cnc2sc(-c3ccccc3)cc2c1=O)NCc1ccco1 ?
NOMO-1 viab: 115.7*

Results for COc1ccc(NC(=O)Nc2ccc3c(c2)CC(=O)N([C@H](C)CO)C[C@H](C)[C@H](CN(C)S(=O)(=O)c2ccc(F)cc2)O3)cc1 ?
U2OS ROS induce: 6.1; YB-1 expr inh: 0.0513; NOMO-1 viab: 125.5*

How did COC(=O)Cn1nnc(-c2nnn(COC(C)=O)c2-c2ccccc2)c1-c1ccccc1 do in these assays?
U2OS ROS induce: -10.6

How did COCCn1c(-c2ccc(C(C)(C)C)cc2)n[nH]c1=S do in these assays?
U2OS ROS induce: 5.0

Results for O=c1cc(-c2ccccc2)n(-c2ccccc2)cn1 ?
U2OS ROS induce: 4.2; PD-1 reversal: -5.4; YB-1 expr inh: -0.381; NOMO-1 viab: 100.6*

How did C[C@H](CO)N1C[C@H](C)[C@H](CN(C)Cc2ccc(C(=O)Nc3ccccc3N)cc2)Oc2ccc(NC(=O)Cc3cn(C)c4ccccc34)cc2C1=O do in these assays?
U2OS ROS induce: 42.3; PD-1 reversal: -1.9; YB-1 expr inh: -0.16; NOMO-1 viab: 102.3*

How did Cc1ccc(S(=O)(=O)c2cn(Cc3cccc(Cl)c3)c3cc4c(cc3c2=O)OCO4)cc1 do in these assays?
U2OS ROS induce: 97.5*

What do the screens show for `C[C@@H]1CC[C@]2(C(=O)O)CC[C@]3(C)C(=CCC4[C@@]5(C)CC[C@@H](O)[C@](C)(C(=O)O)C5CC[C@]43C)C2[C@H]1C` (some centres not stated)?
U2OS ROS induce: 32.5; PD-1 reversal: -0.3; YB-1 expr inh: 1.29; NOMO-1 viab: 8.2

How did CNc1sc(S(C)(=O)=O)nc1S(=O)(=O)c1ccc(C)cc1 do in these assays?
U2OS ROS induce: 0.0

Results for Cc1ccc2c(c1)c1nc3ccccc3nc1n2CCN1CCOCC1 ?
U2OS ROS induce: 78.0*; PD-1 reversal: -5.1; NOMO-1 viab: 11.9

How did C=CCn1c(SCC(=O)Nc2ccc(C)cc2)nnc1C1CC1 do in these assays?
U2OS ROS induce: 3.2

Results for O=C(c1ccc(F)cc1)n1nc(-c2ccc(Cl)cc2)nc1NCc1ccco1 ?
PD-1 reversal: -0.3; NOMO-1 viab: 104.0*

How did C[C@@H]1CN([C@H](C)CO)C(=O)c2cc(NC(=O)C3CC3)ccc2O[C@H]1CN(C)C(=O)Nc1ccc(C(F)(F)F)cc1 do in these assays?
U2OS ROS induce: 0.9; PD-1 reversal: -3.5; YB-1 expr inh: -0.0942; NOMO-1 viab: 6.3

Results for C[C@@H]1CN([C@H](C)CO)C(=O)c2cccc(NC(=O)Nc3ccccc3)c2O[C@H]1CN(C)C(=O)Nc1ccc(C(F)(F)F)cc1 ?
U2OS ROS induce: -1.8; PD-1 reversal: 0.1; YB-1 expr inh: -0.0161; NOMO-1 viab: 24.6

Results for Cc1noc(C)c1S(=O)(=O)Nc1ccc2c(c1)CC(=O)N([C@H](C)CO)C[C@@H](C)[C@H](CN(C)Cc1ccc(Cl)c(Cl)c1)O2 ?
U2OS ROS induce: 35.6; PD-1 reversal: -1.9; YB-1 expr inh: -0.11; NOMO-1 viab: 97.5*

Results for COC(=O)c1cccc(C(=O)Nc2ccc(F)cc2)n1 ?
U2OS ROS induce: 6.2; PD-1 reversal: 1.2; YB-1 expr inh: 0.437; NOMO-1 viab: inconclusive

How did C[C@H](CO)N1C[C@H](C)[C@@H](CN(C)Cc2ccc(C(F)(F)F)cc2)Oc2ccc(NC(=O)Nc3ccc(C(F)(F)F)cc3)cc2C1=O do in these assays?
U2OS ROS induce: 11.7; YB-1 expr inh: 0.225; NOMO-1 viab: 129.7*
